“And” between values parts separate entries of the source, which are not always exact repeats. Equal entries are not always repeated. Inconclusive results are not listed. The source made the active and inactive calls. Calls come from the whole dose curve; as a rule, active = well fitted curve in the direction sought with a large enough effect; inconclusive = small, poorly fitted or top-dose-only effect, or another doubt; inactive = no such curve, though single readings can be large; an effect the other way counts as inactive or inconclusive.
Legend:
HEK293 = test: Cytotoxic Profiling of Annotated Libraries Using Quantitative High-Throughput Screening (AID 1296008); settings: Five cell lines viability, CellTiter-Glo ATP luminescence, 48-72 h; max response: hits give low values; note: nearly all actives have a fitted effect of over 60% in size; note: potency is the fitted concentration of half-maximal effect; for max response: % is set by controls: 0 for no effect and ±100 for the full control effect
How it was run: (§1)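 Cytotoxicity was measured as CellTiter-Glo ATP luminescence, read after 10 min at room temperature. Compound treatment of the cells lasted 48 or 72 hr at 37 degrees Celsius in a qHTS format.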

HaCat [1] = test: as above; settings: Five cell lines viability, CellTiter-Glo ATP luminescence, 48-72 h; max response: hits give low values
How it was run: as §1

KB-3-1 = test: as above; settings: Five cell lines viability, CellTiter-Glo ATP luminescence, 48-72 h; max response: hits give low values
How it was run: as §1

NIH3T3 = test: as above; settings: Five cell lines viability, CellTiter-Glo ATP luminescence, 48-72 h; max response: hits give low values
How it was run: as §1

HACAT [2] = test: qHTS assay to identify novel small-molecules to repurpose for Merkel cell carcinoma treatment (AID 1296009); settings: MCC and control cell lines, CellTiter-Glo viability, 72 h; at 44.8 µM (top of the series) unless noted; note: nearly all actives have a fitted effect of over 60% in size; note: potency is the fitted concentration of half-maximal effect
How it was run: (§2)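 After compound transfer in DMSO, plates were kept 72 hr at 37 degree celsius. Luminescent ATP signal from CellTiter-Glo served as viability measure, normalized against DMSO and no-cell controls.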

MCC-13 = test: as above; settings: MCC and control cell lines, CellTiter-Glo viability, 72 h; series mostly up to 46 µM
How it was run: as §2

MCC-26 = test: as above; settings: MCC and control cell lines, CellTiter-Glo viability, 72 h; series mostly up to 46 µM
How it was run: as §2

MKL-2 = test: as above; settings: MCC and control cell lines, CellTiter-Glo viability, 72 h; series mostly up to 46 µM
How it was run: as §2

UISO = test: as above; settings: MCC and control cell lines, CellTiter-Glo viability, 72 h; series mostly up to 46 µM
How it was run: as §2

C33A = test: Primary qHTS to identify gynecologic anti-cancer compounds using libraries of approved drugs and bioactive compounds (AID 1345084); settings: Gynecologic cancer cell panel viability, ATPlite luminescence, 48 h; series mostly up to 57.5 µM; note: nearly all actives have a fitted effect of over 55% in size; note: potency is the fitted concentration of half-maximal effect
How it was run: (§3)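 Cell viability after 48 h drug treatment, ATPlite luminescence readout; five doses.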

CAOV3 = test: as above; settings: Gynecologic cancer cell panel viability, ATPlite luminescence, 48 h; series mostly up to 57.5 µM
How it was run: as §3

CASKI = test: as above; settings: Gynecologic cancer cell panel viability, ATPlite luminescence, 48 h; series mostly up to 57.5 µM
How it was run: as §3

Es-2 = test: as above; settings: Gynecologic cancer cell panel viability, ATPlite luminescence, 48 h; series mostly up to 57.5 µM
How it was run: as §3

HeLa = test: as above; settings: Gynecologic cancer cell panel viability, ATPlite luminescence, 48 h; series mostly up to 57.5 µM
How it was run: as §3

W2 = test: qHTS profiling for inhibitors of Plasmodium falciparum proliferation (AID 504749);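 note: 0% = DMSO vehicle and full inhibition = artemisinin control; nearly all actives have a fitted effect of over 60% in size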; settings: P. falciparum in erythrocytes, SYBR Green DNA, 72 h; series mostly up to 28.7 µM
How it was run: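 Three-day growth assay of blood-stage parasites in erythrocytes (0.3% parasitemia, 2.5% hematocrit) at 37 C, 5% CO2, quantified by SYBR Green DNA staining after overnight detergent lysis.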

MKL-1 = test: qHTS assay to identify novel small-molecules to repurpose for Merkel cell carcinoma treatment (AID 1296009); settings: MCC and control cell lines, CellTiter-Glo viability, 72 h; series mostly up to 46 µM; note: nearly all actives have a fitted effect of over 60% in size; note: potency is the fitted concentration of half-maximal effect
How it was run: as §2

WaGa = test: as above; settings: MCC and control cell lines, CellTiter-Glo viability, 72 h; series mostly up to 46 µM
How it was run: as §2

CCc1ccc(C(=O)C(C)CN2CCCCC2)cc1 (configuration not stated)
active: Potency (MKL-2) 11.9 µM
inactive: max response (HEK293) -19.7% | outcome (HaCat [1]) | max response (KB-3-1) -1.02% | max response (NIH3T3) -2.26% | outcome (HACAT [2]) | Potency (MCC-13) | Potency (MCC-26) | Potency (UISO) | Potency (C33A) | Potency (CAOV3) | Potency (CASKI) | Potency (Es-2) | Potency (HeLa)

C#C[C@]1(O)CC[C@H]2[C@@H]3CCC4=Cc5oncc5C[C@]4(C)[C@H]3CC[C@@]21C
active: Potency (HEK293) 21.1 µM | Potency (HeLa) 0.794 µM
inactive: Potency (W2) | Potency (MCC-13) | Potency (MCC-26) | Potency (MKL-1) | Potency (MKL-2) | Potency (UISO) | Potency (WaGa) | Potency (C33A) | Potency (CAOV3) | Potency (CASKI) | Potency (Es-2)

O=C(N/N=C/c1ccc([N+](=O)[O-])o1)c1ccc(O)cc1
inactive: max response (HaCat [1]) -33.9% | max response (KB-3-1) -13.9% | Potency (HeLa)
active: Potency (HEK293) 7.5 µM | Potency (MKL-1) 9.44 µM | Potency (MKL-2) 10.6 µM | Potency (UISO) 13.3 µM | Potency (WaGa) 10.6 µM

CCOC(=O)[C@H](CCc1ccccc1)N[C@@H](C)C(=O)N1[C@H](C(=O)O)C[C@H]2CCCC[C@@H]21
inactive: Potency (W2) | max response (KB-3-1) 8% and -12.5%
